Compounds without any hit were thinned out: in the full panel of roughly 79,000, 15% have a hit. Unmarked numbers belong to inactive results. The source made the active and inactive calls. Rule as the data show it: active = growth inhibition above about 70%; inactive = the rest.

The nature of test [1]: NCI Yeast Anticancer Drug Screen. Data for the rad50 strain (AID 155).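 Also: 0% = growth of vehicle-only cultures of the same strain.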 Conditions: S. cerevisiae rad50 strain growth inhibition; at 50.0 µM; hits give high values. The gist of the method: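 DNA repair mutant yeast, compound exposure, growth read-out; inhibition is taken relative to vehicle.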
A short description of test [2]: NCI Yeast Anticancer Drug Screen. Data for the mec2-1 strain (AID 157). Conditions: S. cerevisiae mec2-1 strain, at 50.0 µM, hits give high values. In outline:
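Using mec2-1 yeast: add compound, measure growth, express inhibition versus vehicle-treated cultures.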

Test [3] can be described thus: NCI Yeast Anticancer Drug Screen. Data for the sgs1 mgt1 strain (AID 161).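 Also: 0% = growth of cultures given vehicle only.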 Conditions: S. cerevisiae sgs1 mgt1 strain, at 50.0 µM, hits give high values. In outline:
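This yeast growth screen uses a strain with defined DNA-repair lesions; compound-treated growth is compared with vehicle-treated growth.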

The nature of test [4]: NCI Yeast Anticancer Drug Screen. Data for the cln2 rad14 strain (AID 165).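 Also: 0% = growth equal to vehicle treated cultures.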 Conditions: S. cerevisiae cln2 rad14 strain, at 50.0 µM, hits give high values. The gist of the method:
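Yeast strain cln2 rad14, bearing defects in cell cycle control and DNA repair, serves as the test system; values reflect growth inhibition compared with vehicle.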

Test [5] can be described thus: NCI Yeast Anticancer Drug Screen. Data for the bub3 strain (AID 167). The conditions noted are these: S. cerevisiae bub3 mutant strain, at 50.0 µM, hits give high values. The gist of the method: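 In this screen, a yeast mutant lacking normal mitotic checkpoint function is challenged with compound. Relative growth versus vehicle gives the inhibition value.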
Test [6] is described as follows: NCI Yeast Anticancer Drug Screen. Data for the mlh1 rad18 strain (AID 175). The conditions noted are these: S. cerevisiae mlh1 rad18 strain growth inhibition; at 50.0 µM; hits give high values. In outline: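 Steps: expose repair-defective yeast to compound; measure growth; express inhibition against vehicle-treated controls.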

`Cc1[nH]c2ccc(-c3ccccc3)cc2c1CC(=O)OC(C)C`: the growth inhibition in test [1] is 97% (active); in test [2], 98.5% (active); in test [3], 98.2% (active); in test [4] it was 97.8% (active); in test [5] it was 98.2% (active); in test [6] it was 98% (active).
As for `SC1c2ccccc2-c2ccccc21`, the growth inhibition is 30.1% in test [1]; 2.75% in test [2]; 7.5% in test [3]; 7.25% in test [4]; -30.2% in test [5]; 1.7% in test [6].
Regarding `O=S(=O)(O)c1ccccc1P(c1ccccc1)c1ccccc1`, the growth inhibition is 17.1% in test [1]; 17.7% in test [2]; 8.15% in test [3]; 36.1% in test [4]; 17.6% in test [5]; 14.6% in test [6].
For `CCNc1ncc2nc(CC(=O)OC)c(=O)n(CC)c2n1`, the growth inhibition in test [1] was -10.3%; in test [2], 1.6%; in test [3], 4.75%; in test [4] it was -75.6%; in test [5], 10.5%; in test [6] it was -4.4%.
For the compound `COc1cc(C2=C3C(=O)OCC3Cc3ccccc32)ccc1OCc1ccccc1` (configuration not stated), the growth inhibition in test [1] was 18.9%; in test [2] it was -0.5%; in test [3] it was 7.5%; in test [4], 5.55%; in test [5], 11.1%; in test [6], 29.6%.
Consider `CN1CC2=C(C1)C(N(C(=O)c1ccc(-c3ccccc3)cc1)C(=O)c1ccc(-c3ccccc3)cc1)=NCN2`, for which the growth inhibition was 11.4% in test [1]; 3.25% in test [2]; 16.1% in test [3]; 10.6% in test [4]; 0.6% in test [5]; 21.6% in test [6].
`O=C(O)/C=C\c1cccc([N+](=O)[O-])c1`: the growth inhibition in test [1] is 11.9%; in test [2], -16.4%; in test [3] it was 7.4%; in test [4], 22.3%; in test [5], 27.6%; in test [6] it was -14.8%.
Take `CC(CCc1ccccc1)NC1=NCCO1` (configuration not stated): the growth inhibition is -9.6% in test [1]; -12.2% in test [2]; -16.4% in test [3]; -23.6% in test [4]; -1.2% in test [5]; 2.7% in test [6].
For the compound `CC(C)(CO)CN1CCCC1`, the growth inhibition in test [1] was 10.3%; in test [2], -25.9%; in test [3], -4.05%; in test [4], 1.3%; in test [5], 3%; in test [6] it was 0.8%.
Turning to `Cc1ccc(CO)cc1C`, the growth inhibition in test [1] is 4.75%; in test [2], -8.5%; in test [3], -2.2%; in test [4], -6.55%; in test [5] it was -1.35%; in test [6], -0.15%.
Regarding `O=C(O)CNc1ccccc1.[Cu+2]`, the growth inhibition in test [1] was -38.5%; in test [2], -28.1%; in test [3], -51.5%; in test [4], 6.95%; in test [5] it was -35.9%; in test [6], -15.8%.
Consider `C#CCN(CC#C)C(=O)Nc1ccc(Cl)cc1`, for which the growth inhibition in test [1] was -33.5%; in test [2], -21.4%; in test [3], -11.2%; in test [4] it was -47%; in test [5], -16.2%; in test [6], 3.45%.
Turning to `CC(C)(C)N=Cc1ccccc1[O-].CC(C)(C)N=Cc1ccccc1[O-].[Co+2]`, the growth inhibition in test [1] is 4%; in test [2], 7.9%; in test [3] it was -14.5%; in test [4], 0.25%; in test [5] it was 3.6%; in test [6] it was -5.85%.
In the case of `Cc1nc(C(Cl)(Cl)Cl)nc(C(Cl)(Cl)Cl)n1`, the growth inhibition in test [1] is 19.9%; in test [2] it was 47%; in test [3] it was 27.2%; in test [4], 9%; in test [5] it was 18.4%; in test [6] it was 20.4%.
As to `Cc1ccccc1C(=O)OC1CCCCC1`, the growth inhibition in test [1] is 9.2%; in test [2], -13.1%; in test [3], -9.65%; in test [4] it was -39.5%; in test [5] it was 9.8%; in test [6] it was 5.7%.
For `N#C/C(=C\NC(=S)NCc1ccccc1)c1nc2ccccc2s1`, the growth inhibition is 54.1% in test [1]; 32.4% in test [2]; 53.5% in test [3]; 43.3% in test [4]; 30.5% in test [5]; 61.5% in test [6].
Turning to `CCNC(=O)OCCN(CCOC(=O)NCC)CCc1ccccc1`, the growth inhibition is 8.7% in test [1]; 9.15% in test [2]; 15.5% in test [3]; -7.75% in test [4]; -17.4% in test [5]; 6.3% in test [6].
On to `COc1ccc(C(=O)CC(=O)C2CCCCC2=O)cc1` (configuration not stated), for which the growth inhibition in test [1] was -12.5%; in test [2], -12.3%; in test [3], -3.4%; in test [4], -19.8%; in test [5], 19.3%; in test [6], -9.05%.
Regarding `Cc1cccc2c1C(=O)C(C1OC(=O)c3ccccc31)C2` (configuration not stated), the growth inhibition in test [1] was 7.15%; in test [2] it was 9.75%; in test [3] it was 1.5%; in test [4] it was -31%; in test [5] it was 13.5%; in test [6] it was -12.4%.
Regarding `C#CCN(CC#C)C(=O)CCCCCCCCC=C`, the growth inhibition is 97% (active) in test [1]; 96.5% (active) in test [2]; 97% (active) in test [3]; 86% (active) in test [4]; 97.5% (active) in test [5]; 97.2% (active) in test [6].
As to `O=C(O)Cc1cc(Cl)ccc1Cl`, the growth inhibition in test [1] is -4%; in test [2] it was 8.85%; in test [3] it was 8.7%; in test [4], -2.55%; in test [5], -1.2%; in test [6], -9.05%.
In the case of `Oc1ccc2ccccc2c1/C=N\Sc1ccc(Cl)cc1`, the growth inhibition in test [1] was 49%; in test [2], 34.7%; in test [3] it was 64.1%; in test [4] it was 28.8%; in test [5] it was 32.2%; in test [6], 49%.

(Values after PubChem BioAssay (NCI).)
